Measurements from paper PMC5540273 (PLoS ONE, 2017).

Columns and labels:
Details in all cases: concentration: 1 μM,replicates: in singlicate; n = 1
SNARK = tested on: T1, SNARK
T1 construct: gene NUAK2

SNRK = tested on: SNRK
SRC = tested on: SRC
SRMS = tested on: SRMS
SRPK1 = tested on: SRPK1
SRPK2 = tested on: SRPK2
SRPK3 = tested on: SRPK3
STK16 = tested on: STK16
STK33 = tested on: STK33
STK35 = tested on: STK35
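Note: KINOMEscan kinase panel screen.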

| SMILES | %Inh (SNARK) [%] | %Inh (SNRK) [%] | %Inh (SRC) [%] | %Inh (SRMS) [%] | %Inh (SRPK1) [%] | %Inh (SRPK2) [%] | %Inh (SRPK3) [%] | %Inh (STK16) [%] | %Inh (STK33) [%] | %Inh (STK35) [%] |
| --- | --- | --- | --- | --- | --- | --- | --- | --- | --- | --- |
| CCn1c(-c2nonc2N)nc2cncc(CNC3CCNCC3)c21.Cl [SB-747651] | 13 | 0 | 0 | 0 | 23 | 0 | 0 | 15 | 0 | 0 |
| CCCC(=O)Nc1n[nH]c2ncccc12 [SB-601436] | 0 | 0 | 0 | 4 | 16 | 0 | 10 | 3 | 0 | 0 |
| CN(c1cccc(CNc2nc(Nc3ccc4c(c3)CC(=O)N4)ncc2C(F)(F)F)c1)S(C)(=O)=O | 76 | 0 | 4 | 0 | 73 | 0 | 31 | 90.2 | 0 | 8 |
| O=C(Nc1cccc(C(F)(F)F)c1)c1cccc(Oc2ccc3nccn3n2)c1 | 0 | 1 | 17 | 0 | 3 | 0 | 4 | 7 | 22 | 8 |
| NC(=O)c1ccc(-c2cc3ncnc(SCC(=O)O)c3s2)cc1 | 0 | 0 | 0 | 0 | 0 | 0 | 0 | 54 | 0 | 0 |
| Cc1cccc(-c2nc(Nc3ccncc3)c3sccc3n2)n1 [GW869641] | 29 | 25 | 12 | 21 | 7 | 0 | 24 | 16 | 27 | 1 |
| C[C@@H]1CNc2c(sc3ccc4nc(-c5ccncc5)ccc4c23)C(=O)N1 | 53 | 11 | 1 | 0 | 23 | 0 | 31 | 13 | 60 | 0 |
| NC(=O)Nc1sc(-c2ccc(F)cc2)cc1C(N)=O [GW789449] | 75 | 6 | 55 | 18 | 81 | 35 | 90.6 | 26 | 0 | 0 |
| CS(=O)(=O)Nc1ccc(-c2ccnc3[nH]ccc23)cc1 [GSK993273] | 40 | 0 | 0 | 0 | 77 | 0 | 75 | 81 | 5 | 15 |
| CN(c1ccc2c(c1)nc(NCc1ccc(F)cc1)n2C)c1ccnc(Nc2ccc(CS(C)(=O)=O)cc2)n1.Cl [GW813244] | 0 | 0 | 64 | 56 | 41 | 0 | 67 | 46 | 0 | 15 |
| Cc1ccc(Nc2ccnc(Nc3ccc4c(c3)CS(=O)(=O)C4)n2)cc1O.Cl [GW579362] | 52 | 6 | 99.9 | 87 | 99.2 | 18 | 83 | 98.5 | 89 | 22 |
| CCNCC(Cc1ccccc1)NC(=O)c1cc(Br)c(-c2ccnc3[nH]ccc23)s1.Cl.Cl (stereo not drawn) [GSK1383280] | 93.1 | 0 | 14 | 0 | 56 | 0 | 0 | 51 | 95.9 | 0 |
| C[C@@H](Oc1cc(-n2cnc3cc(-c4cnn(C)c4)ccc32)sc1C(N)=O)c1ccccc1Cl [GSK580432] | 98.4 | 0 | 84 | 0 | 98.2 | 42 | 85 | 51 | 0 | 3 |
| Cl.c1ccc(Oc2ccc(Nc3ccnc4cc(-c5ccc(CN6CCNCC6)o5)ccc34)cc2)nc1 [GW567142] | 14 | 0 | 34 | 89 | 0 | 7 | 0 | 0 | 24 | 57 |
| COc1cccc(C2=C(Nc3cccc(Cl)c3)C(=O)NC2=O)c1 [SB-341556] | 47 | 9 | 0 | 0 | 42 | 0 | 24 | 14 | 0 | 94.9 |
| O=C(Nc1ccc(Oc2ccc3nc(NC(=O)C4CC4)cn3n2)c(F)c1)c1cccn(-c2ccccc2)c1=O | 0 | 3 | 10 | 0 | 14 | 16 | 24 | 0 | 23 | 0 |
| CN(c1ccccc1CNc1nc(Nc2ccc3c(c2)CC(=O)N3)ncc1C(F)(F)F)S(C)(=O)=O | 93.4 | 0 | 70 | 0 | 46 | 0 | 39 | 99.9 | 68 | 0 |

| SMILES | %Inh (SNARK) [%] | %Inh (SNRK) [%] | %Inh (SRC) [%] | %Inh (SRMS) [%] | %Inh (SRPK1) [%] | %Inh (SRPK2) [%] | %Inh (SRPK3) [%] | %Inh (STK16) [%] | %Inh (STK33) [%] | %Inh (STK35) [%] |
| --- | --- | --- | --- | --- | --- | --- | --- | --- | --- | --- |
| CC(=O)c1c(-c2ccncc2)[nH]c(-c2ccncc2)c1C [GW493036] | 0 | 0 | 0 | 0 | 24 | 16 | 0 | 28 | 0 | 0 |
| CN1CCN(CCNc2nc3cc(Oc4ccc(NC(=O)Nc5cc(C(F)(F)F)ccc5F)cc4)ccc3[nH]2)CC1.Cl.Cl [GW768504] | 0 | 0 | 0 | 18 | 9 | 0 | 10 | 0 | 0 | 0 |
| Cc1cccc2c(-c3ccncc3)c(-c3ccc(F)cc3)nn12.Cl [GW461487] | 17 | 0 | 0 | 0 | 0 | 0 | 100 | 4 | 0 | 0 |
| O=C(NCC1CC1)c1ccc(-c2cc(C(=O)NC3CC3)ccc2F)cc1 [GW810445] | 0 | 0 | 9 | 2 | 0 | 0 | 0 | 4 | 0 | 0 |
| Cl.Cl.NC[C@H](CC1CCCCC1)NC(=O)c1ccc(-c2ccnc3[nH]ccc23)s1 [GSK1581428] | 98.3 | 0 | 17 | 0 | 85 | 12 | 91.6 | 54 | 98.4 | 63 |
| CS(=O)c1ccc(-c2coc3ccc(-c4n[nH]c(=O)o4)cc23)cc1 (stereo not drawn) | 21 | 10 | 22 | 0 | 0 | 1 | 0 | 52 | 0 | 9 |
| CS(=O)(=O)c1cccc(CNc2nc(Nc3ccc4c(c3)[C@@H]3C[C@@H]4CNC3=O)ncc2C(F)(F)F)c1 | 97.6 | 0 | 0 | 0 | 91.6 | 0 | 49 | 97.3 | 0 | 0 |
| O=C(Nc1ccccc1)c1cccc(Oc2ccc3nccn3n2)c1 | 0 | 0 | 0 | 0 | 2 | 0 | 0 | 0 | 12 | 0 |
| C[C@@H](Oc1cc(-n2cnc3cc(-c4ccncc4)ccc32)sc1C(N)=O)c1ccccc1Cl [GSK479719] | 95.4 | 3 | 26 | 0 | 89 | 0 | 64 | 46 | 1 | 0 |
| COc1cc2nccc(Nc3ccc(Oc4ccccc4)cc3)c2cc1OC.Cl [GI261656] | 0 | 0 | 47 | 99.9 | 31 | 21 | 0 | 0 | 0 | 24 |
| CC(=O)Nc1ccc(-c2cc3ncnc(SCC(=O)O)c3s2)cc1 | 15 | 0 | 11 | 13 | 0 | 0 | 13 | 32 | 0 | 20 |
| FC(F)(F)c1cc(Br)cc(Nc2nccc(-c3cnn4ncccc34)n2)c1 [GW810578] | 47 | 0 | 39 | 6 | 9 | 0 | 0 | 42 | 12 | 9 |
| COC(=O)c1cccc(NC(=O)NC2CCN(c3ccnc(Nc4cc(OC)c(OC)c(OC)c4)n3)C2)c1 (stereo not drawn) [GSK1379767] | 21 | 0 | 19 | 0 | 35 | 45 | 4 | 61 | 0 | 0 |
| Nc1nccc(-c2ccc3c(N)n[nH]c3c2)n1 [GSK1034945] | 35 | 0 | 0 | 0 | 67 | 0 | 55 | 29 | 0 | 0 |
| CCN1CCN(CCCC(=O)Nc2n[nH]c3nc(-c4ccc(O)cc4)c(Br)cc23)CC1 [SB-731579] | 0 | 0 | 0 | 0 | 0 | 0 | 13 | 2 | 0 | 0 |
| Cc1ccc(CC(=O)N2CCc3cc(-c4cn(C)c5ncnc(N)c45)ccc32)cc1 [GSK2634758] | 37 | 8 | 0 | 6 | 13 | 31 | 10 | 100 | 0 | 5 |
